# According to PubChem BioAssay (NCATS):
# Results filed as inconclusive are left out. Active and inactive are the calls of the source. Calls come from the whole dose curve; as a rule, active = well fitted inhibition curve with a large enough effect; inconclusive = small, poorly fitted or top-dose-only effect; inactive = flat fitted curve, though single readings scatter.
# Test system: HaCat
# Assay: Cytotoxic Profiling of Annotated Libraries Using Quantitative High-Throughput Screening (AID 1296008); note: nearly all actives have a fitted effect of over 60% in size
# Details: Five cell lines viability, CellTiter-Glo ATP luminescence, 48-72 h; max response: stronger effect = lower value
# How it was run: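 Cells exposed to compounds for 48 or 72 hr at 37 degrees Celsius. Viability read as ATP-coupled luminescence with CellTiter-Glo after 10 min at room temperature.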
row,Compound,outcome
1,C=C1C[C@@]23CC[C@@H]4[C@](C)(C(=O)O)CCC[C@@]4(C)C2=CC[C@H]1C3,inactive
2,CC1OC(OC2C(O)C(C(=O)O)OC(OC3CCC4(C)C(CCC5(C)C4C=CC4=C6CC(C)(C)CC(O)C6(C)CCC45C)C3(C)C)C2OC2OCC(O)C(O)C2O)C(O)C(O)C1O (stereo not given),inactive
3,CC1OC(O[C@H]2[C@@H](O)C[C@@]3(C)C([C@H](O)C[C@]4(C)C3CC=C3C5CC(C)(C)CC[C@]5(C(=O)OC5OC(CO)C(O)C(O)C5OC5OCC(OC6OCC(OC7OCC(O)C(O)C7O)C(O)C6O)C(OC6OCC(O)(CO)C6O)C5O)CC[C@]34C)[C@]2(C)CO)C(O)C(O)C1O (stereo not given in full),inactive
4,CC(=O)O[C@H]1[C@H](C)[C@@H](O)[C@H]2[C@@H]1C=C(C(=O)O)[C@H]1C[C@@H]3[C@H]([C@H]21)[C@H]1C(=O)O[C@@H]2CC[C@@]3(C)O[C@]1(O)[C@@H]2C,inactive
5,C[C@@H]1CC[C@]2(C(=O)O)CC[C@]3(C)C(=CCC4[C@]5(C)C(CC[C@]43C)C(C)(C)[C@@H](O)[C@H](O)[C@@H]5O)C2[C@]1(C)O (stereo not given in full),inactive
6,C/C=C1\[C@H](O[C@@H]2O[C@H](CO)[C@@H](O)[C@H](O)[C@H]2O)OC=C(C(=O)OC)[C@H]1CC(=O)OC,inactive
7,C/C=C/C=C/C(CC(=O)O)Nc1ccc(C=O)cc1 (stereo not given),inactive
8,C=C[C@@]1(C)CC(=O)C2[C@](C)(O1)[C@@H](OC(C)=O)[C@@H](O)[C@H]1C(C)(C)CCC[C@]21C (stereo not given in full),inactive
9,CCC(C)/C=C(C)/C=C/C1=CC2=C(Cl)C(=O)C(C)(OC(C)=O)C(=O)C2=CN1C1CCCCN(C(CCC(N)=O)C(=O)O)C1=O (stereo not given),inactive
10,C=C1C(=O)OC2CC(C)=C(C(C)CCCO[C@@H]3O[C@H](CO)[C@@H](O)[C@H](O)[C@H]3O)C(O)C12 (stereo not given in full),inactive
11,CC(C)C1=CCC(C)(O)C(OC2OC(CO)C(O)C(O)C2O)C1 (stereo not given),inactive
12,C[C@H]1C[C@H]2[C@@H]3CCC4=CC(=O)C=C[C@]4(C)[C@@]3(F)[C@@H](O)C[C@]2(C)[C@@]1(O)C(=O)COP(=O)(O)O,inactive
13,C=C(C(=O)O)[C@@H]1CC=C2CCC[C@H](C)[C@@]2(C)C1,inactive
14,C=C1CC2[C@]3(C)C(=C(O)C(=O)[C@@]2(C)[C@]2(C(=O)OC)C(=O)C(C)OC(=O)[C@@]12C)C(C)(C)C(=O)CC3O (stereo not given in full),inactive
15,COC(=O)[C@@]1(O)C=CC[C@@H]2[C@@]3(C)C[C@@H](c4ccoc4)OC(=O)[C@H]3CC[C@]21C,inactive
16,CC(=O)OC[C@]12[C@H](OC(C)=O)C(=O)[C@@H]3[C@@H](OC(C)=O)[C@@]14O[C@@]3(C)COC(=O)c1cccnc1[C@@H](C)[C@H](C)C(=O)O[C@@H]([C@H](OC(C)=O)[C@@H]2OC(C)=O)[C@]4(C)O,inactive
17,CCCCCCc1cccc(NC(=O)[C@H](N)CCP(=O)(O)O)c1,inactive
18,C/C(=C\CCC(C)(O)c1ccc(C)cc1)C(=O)O (stereo not given),inactive
19,CO[C@H]1C=C2C(CC[C@H](O[C@@H]3O[C@H](CO)[C@@H](O)[C@@H](O)[C@H]3O)C2(C)C)[C@]2(C)CC[C@]3(C)C([C@H](C)C(O)C(C=C(C)C)O[C@@H]4O[C@H](CO)[C@@H](O)[C@@H](O)[C@H]4O)CC[C@@]3(C)C12 (stereo not given in full),inactive
20,C[C@@H]1O[C@@H](O[C@@H]2[C@@H](O)[C@H](O[C@@H]3[C@@H](O)[C@@H](O)[C@H](O[C@H]4[C@H](OC(=O)[C@]56CCC(C)(C)C[C@H]5C5=CCC7[C@@]8(C)C[C@H](O)[C@H](O[C@@H]9O[C@H](C(=O)O)[C@@H](O)[C@H](O)[C@H]9O)[C@@](C)(CO)C8[C@H](O)C[C@@]7(C)[C@]5(C)CC6)OC[C@H](O)[C@@H]4O)O[C@H]3C)OC[C@H]2O)[C@H](O)[C@H](O)[C@H]1O (stereo not given in full),inactive
21,C/C=C/C=C/C=C/C(=O)O[C@@H]1C=C(CO)C(O)(C(=O)O)[C@@]2(C)CCCC(C)(C)[C@H]12 (stereo not given in full),inactive
22,CCOC(=O)c1ccnc(CNCC(=O)N(CC)CCN(C)C)c1,inactive
23,C/C=C/C=C/C=C/C(=O)O[C@@H]1[C@@H](OC)C2=C(C(=O)N(C(C)C(=O)O)C2)[C@@]2(C)CCCC(C)(C)[C@H]12 (stereo not given in full),inactive
24,C[C@H]1CN(C[C@H](Cc2ccccc2)C(=O)NCC(=O)O)CC[C@@]1(C)c1cccc(O)c1,inactive
25,C=C(C)C(=O)O[C@H]1C[C@@](C)(OC(C)=O)[C@@]2(O)CC[C@@](C)(O)[C@H](OC(C)=O)[C@@]23OC(=O)C(COC)=C13,inactive
